Measurements reported in the supplement of paper PMC7801607.

Assays:
CHO = assay: % viability of CHO cells (MTT); higher = less toxic; conditions: 48 h
Procedure, shortened: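 For 48 h, attached CHO cells (10^6 cells/well, 200 µL, seeded the night before) were kept in fresh medium carrying compound at 2 or 20 µM. A colorimetric tetrazolium (MTT) assay then gave survival as percent viability versus untreated cells.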

HepG2-A16-CD81 = assay: % inhibition of HepG2 viability (CellTiter-Glo); higher = more toxic; conditions: 5 µM
[1] = test system: Plasmodium falciparum NF54 stage IV/V gametocytes; assay: % inhibition of gametocyte viability (PrestoBlue); higher = more inhibition; conditions: 48 h
Procedure, shortened: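 Stage IV/V NF54 gametocytes at 2% gametocytaemia and 5% haematocrit (100 µL/well) were treated with compound at 1 or 5 µM and incubated for 48 h at 37 °C under stationary, hypoxic conditions. PrestoBlue (10 µL) was then added for 2 h, and fluorescence at 612 nm was read on 70 µL of transferred supernatant. Percent inhibition of gametocyte viability was normalised to vehicle and kill controls within one run.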

[2] = test system: Plasmodium falciparum NF54 asexual blood stage; assay: % inhibition of asexual blood stage proliferation (pLDH); higher = more inhibition; conditions: 72 h
Procedure, shortened: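 Plasmodium falciparum NF54 ring-stage cultures (1% haematocrit, 2% parasitaemia) were incubated with compound at 2 or 20 µM for 72 h at 37 °C under 4% CO2, 3% O2 and 93% N2. Survival was read at 620 nm with the parasite lactate dehydrogenase assay. Results were reported as percent inhibition of asexual proliferation relative to controls.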

[3] = test system: Plasmodium falciparum NF54 stage IV/V gametocytes; assay: % inhibition of gametocyte viability (ATP bioluminescence); higher = more inhibition; conditions: 24 h
Procedure, shortened: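 Stage IV/V NF54 gametocytes from density gradients (30,000 per well, 96-well plates) were incubated with compound at 1 or 5 µM for 24 h at 37 °C. A single run supplied percent inhibition of gametocyte viability, based on ATP measured with Promega BacTiter Glo and normalised to control wells.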

[4] = test system: Plasmodium falciparum NF54 stage IV/V gametocytes; assay: % inhibition of gametocyte viability (luciferase reporter); higher = more inhibition; conditions: 48 h
Procedure, shortened: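 Stage IV/V gametocytes of the NF54-Pfs16-GFP-Luc line (2% gametocytaemia, 2% haematocrit) were exposed to compound at 1 or 5 µM. Incubation was 48 h at 37 °C, stationary and hypoxic. Luminescence was read on 30 µL lysate plus 30 µL Promega luciferin substrate on a GloMax-Multi+ reader with 10 s integration. Percent inhibition was normalised to DMSO and kill controls from a single run.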

[5] = test system: Plasmodium berghei ANKA liver stage in HepG2-A16-CD81; assay: % inhibition of liver stage parasite viability (luciferase); higher = more inhibition; conditions: 5 µM; 48 h
Experimental: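 Single-concentration screen of the MMV Pandemic Response Box. P. falciparum NF54 asexual blood stages: pLDH assay, 72 h at 37 °C, 2 and 20 µM, n=2. Stage IV/V gametocytes (NF54): luciferase reporter (NF54-Pfs16-GFP-Luc, 48 h), ATP bioluminescence (24 h) and PrestoBlue (48 h) at 1 and 5 µM, n=1. P. berghei liver stage (luciferase in HepG2-A16-CD81, 48 h post infection) at 5 µM, n=4. All normalised to DMSO and kill controls as % inhibition.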
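Wherever % inhibition of HepG2 viability (CellTiter-Glo) is given: HepG2-A16-CD81 hepatoma cells plated as in the liver-stage assay but without sporozoites, with DMSO wells as negative and 25 µM puromycin as positive control.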

SMILES | % viability of CHO cells (CHO; 2 µM) [%] | % viability of CHO cells (CHO; 20 µM) [%] | % inhibition of HepG2 viability (HepG2-A16-CD81) [%] | % inhibition of gametocyte viability ([1]; 1 µM) [%] | % inhibition of gametocyte viability ([1]; 5 µM) [%] | % inhibition of asexual blood stage proliferation ([2]; 2 µM) [%] | % inhibition of asexual blood stage proliferation ([2]; 20 µM) [%] | % inhibition of gametocyte viability ([3]; 1 µM) [%] | % inhibition of gametocyte viability ([3]; 5 µM) [%] | % inhibition of gametocyte viability ([4]; 1 µM) [%] | % inhibition of gametocyte viability ([4]; 5 µM) [%] | % inhibition of liver stage parasite viability [5] [%]
CN(C)CCNC(=O)c1cccc2cccnc12 | 70.5 | 19.6 | -1.05 | < 0 | < 0 | 9.84 | -0.35 | < 0 | < 0 | < 0 | 10.1 | 16.5
CC[C@H]1OC(=O)[C@H](C)[C@@H](O[C@H]2C[C@@](C)(OC)[C@@H](O)[C@H](C)O2)[C@H](C)[C@@H](O[C@@H]2O[C@H](C)C[C@H](N(C)C)[C@H]2O)[C@](C)(O)C[C@@H](C)C(=O)[C@H](C)[C@@H](O)[C@]1(C)O | 90.8 | 55.1 | 3.5 | 21 | 21 | -1.14 | 14.1 | < 0 | < 0 | < 0 | < 0 | 34
Nc1nc2c(ncn2/C=C2/CC2(CO)CO)c(=O)[nH]1 | 102 | 5.45 | -5.92 | 10.2 | 7.42 | 6.02 | 5.03 | < 0 | < 0 | < 0 | 1.19 | 9.21
Cc1c(OCC(F)(F)F)ccnc1CS(=O)c1nc2ccccc2[nH]1 (stereo unspecified) | 87.1 | 96.9 | 1.82 | 14.1 | 15.8 | 71.5 | 95.5 | < 0 | < 0 | < 0 | < 0 | -23.2
CNc1nc(=O)[nH]cc1F | 95.1 | 98.5 | -2.31 | < 0 | 8.84 | -10.3 | -14.1 | < 0 | < 0 | < 0 | < 0 | 18.4
CCCNc1ccc(S(=O)(=O)Nc2cc(C)on2)cc1 | 93.3 | 116 | -1.94 | -0.214 | 6.51 | 1.93 | -9.2 | 0.832 | < 0 | < 0 | < 0 | 32.4
Fc1ccc(-n2cc(Cn3c(-c4cccc(F)c4)nc4ccccc43)nn2)cc1 | 86.4 | 78.7 | -1.61 | < 0 | 43.7 | 9.59 | 83.1 | < 0 | < 0 | < 0 | < 0 | 6.9
O=[N+]([O-])c1ccc2c(CCc3c[nH]c4ccccc34)c[nH]c2c1 | 101 | 143 | 0.942 | < 0 | 28 | 61.5 | 92.7 | < 0 | < 0 | < 0 | < 0 | -60.7
O=C(NO)C1(CS(=O)(=O)c2ccc(Oc3ccc(Cl)cc3)cc2)CCOCC1 | 108 | 76.6 | 7.05 | 22.6 | 28.2 | 28.1 | 34.1 | < 0 | < 0 | 2.48 | < 0 | 35.5
COc1ccc(NS(=O)(=O)c2ccc(Cl)s2)cn1 | 98 | 100 | 6.74 | < 0 | 6.82 | 22.6 | 48.5 | < 0 | < 0 | 4.39 | < 0 | -1.42
CC(C)(C)NC(=O)[C@@H]1C[C@@H]2CCCC[C@@H]2CN1C[C@@H](O)[C@H](Cc1ccccc1)NC(=O)[C@H](CC(N)=O)NC(=O)c1ccc2ccccc2n1 | 89 | 114 | 10.9 | < 0 | 19.6 | 40 | 58.3 | < 0 | < 0 | < 0 | < 0 | 26.6
CC(=O)NC[C@H]1CN(c2ccc(N3CCSCC3)c(F)c2)C(=O)O1 | 105 | 91.5 | 4.22 | < 0 | < 0 | 37.1 | 49.9 | < 0 | < 0 | < 0 | < 0 | 50.2
Cc1cc(C)n(O)c(=O)c1 | 108 | 109 | -0.333 | < 0 | 3.7 | -9.1 | 4.56 | < 0 | 3.75 | < 0 | < 0 | 15.5
CCCCCCCCC(CP(=O)(O)C(C)N)C(=O)O (stereo unspecified) | 97.4 | 137 | -1.01 | < 0 | < 0 | 17.8 | 95.7 | < 0 | < 0 | < 0 | 10.2 | 24.3
O=C(c1nc2c(C(F)(F)F)cc(C3CC3)cn2c1Cl)N1CCN([C@H]2CC[C@H](O)CC2)C(=O)C1 | 100 | 116 | 0.895 | 28.7 | 6.18 | 14.7 | 46.1 | 10.1 | 1.45 | 3.76 | < 0 | 16.9
OB1OCc2cc(Cl)ccc21 | 90.1 | 100 | -4.78 | < 0 | < 0 | 2.76 | -5.4 | < 0 | < 0 | < 0 | < 0 | 23.6
O=C(NC1CCCc2c1[nH]c1ccc(Cl)cc21)c1ccccn1 (stereo unspecified) | 96.3 | 102 | 20.7 | < 0 | 6.95 | 20.6 | 37.5 | < 0 | < 0 | < 0 | < 0 | 2.22
CC(C)Cn1c(=O)n(C)c(=O)c2c(-c3cncn3C)n(Cc3cccc4ccccc34)nc21 | 92.4 | 102 | 8.23 | 3.5 | 22.5 | 85.2 | 118 | < 0 | < 0 | 11.4 | < 0 | -8.38
